Results taken from PubChem BioAssay AID2401 (Southern Research Specialized Biocontainment Screening …, 2010).
In all, about 2,200 compounds went through this assay and about 530 (24%) were called active.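 The calls were made as follows: active = inhibition above a set limit at one or more concentrations of the dose series; inactive = inhibition under that limit at every dose.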 A selection follows. Measured potencies and affinities stand elsewhere.

Experiment: nmpC-GFP reporter counter-screen in S. Typhimurium, dose response, counter-screen for PhoP regulon inhibitor project, Salmonella Typhimurium, GFP fluorescence (AID 2401);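 also: S. typhimurium with Mg-insensitive nmpC-GFP reporter grown at 10 µM Mg2+; drop in reporter fluorescence reflects general culture growth inhibition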
Conditions: 4 h; series mostly up to 150 µM; inhibition: at the top concentration

SMILES | inhibition
NC(=O)CCc1c[nH]c2ccccc12 | -21.9% (inactive)
O=C(Cc1c[nH]c2ccccc12)N/N=C/c1ccc(F)cc1 | -15.5% (inactive)
CCc1nn2cc(C(=O)c3cc(Cl)ccc3O)cnc2c1-c1ccc(F)cc1 | -4.45% (inactive)
Cc1cc(C(=O)COC(=O)CNC(=O)c2ccco2)c(C)n1Cc1ccco1 | -20.9% (inactive)
c1ccc(Nc2ccnc(Nc3ccccc3)n2)cc1 | 29.3% (inactive)
Cc1[nH]c2ccccc2c1C(O)CN1CCN(c2cccc(C(F)(F)F)c2)CC1 (centres undefined) | -0.27% (inactive)
Brc1cccc(CNc2nc3ccccc3n2CCN2CCCCC2)c1 | 4.39% (inactive)
CC(C)CCNC(=S)Nc1ccc([N+](=O)[O-])cc1 | 2.69% (inactive)
Cc1cc(C(=O)N/N=C/c2ccc[nH]2)no1 | -10.4% (inactive)
CC1=CC(C)C2(CO)COC(c3ccccc3O)C1C2C (centres undefined) | -15.8% (inactive)
CCOC(=O)c1sc(-c2ccc(C(F)(F)F)cc2)nc1O | 8.9% (inactive)
CC(Oc1ccc(Cl)cc1)c1ccnn1S(=O)(=O)c1ccccc1 (centres undefined) | 0.01% (inactive)
CC(=O)Nc1ccc(S(=O)(=O)N2CCC(n3cnc4cc(F)ccc43)CC2)cc1 | -27.3% (inactive)
CCOC(=O)C1=C(C)N=c2s/c(=C\c3ccncc3)c(=O)n2C1c1ccc2c(c1)OCO2 (centres undefined) | 26.9% (inactive)
COc1ccc(C(=O)COc2nc(C)cc(C)c2C#N)cc1 | -5.05% (inactive)
COc1ccc2nc(NC(=O)C3CCCN3S(=O)(=O)c3ccc(C)cc3)sc2c1 (centres undefined) | -14.7% (inactive)
Clc1ccc(Nc2ncnc3c2cnn3-c2ccccc2)cc1 | -8.79% (inactive)
COc1cc(CNc2ccc(CNc3ncn[nH]3)cc2)ccc1OCC(=O)NC(C)(C)C | -15.3% (inactive)
NC[C@@]12CCCC1C1CCC2C1 (some centres undefined) | -36.1% (inactive)
O=C(Oc1ccc[nH]c1=O)c1cc([N+](=O)[O-])cc([N+](=O)[O-])c1 | 21.5% (inactive)

SMILES | inhibition
CC(O)CNc1cc(N)c([N+](=O)[O-])cc1[N+](=O)[O-] (centres undefined) | 14.5% (inactive)
CC(NC(=O)C1(C)CC1(Br)Br)C(C)(C)C (centres undefined) | -28.4% (inactive)
Cc1cc(C(=O)N/N=C/c2cc(Br)cc(Br)c2OC(=O)c2ccccc2)n[nH]1 | 2.66% (inactive)
Cc1cc2ncn(C3CC(=O)N(Cc4ccc(N5CCCC5=O)cc4)C3=O)c2cc1C (centres undefined) | -18.1% (inactive)
O=C(CSc1nnc2n(C3CCCCC3)c(=O)c3ccccc3n12)OC1CCCCC1 | -4.67% (inactive)
Cc1ccc2cc(C(=O)O)c(C)nc2c1 | 0.56% (inactive)
Cc1ccccc1NC(=O)Nc1cccs1 | -3.85% (inactive)
Cc1ccc(S(=O)(=O)N2CCCC2C(=O)OCc2ccco2)cc1 (centres undefined) | 3.11% (inactive)
CCCOc1ccc(Cn2cnc3ccccc32)cc1 | 8.82% (inactive)
Cc1cc(C)nc(NC(=O)Cc2cccs2)n1 | 0.59% (inactive)
Cc1c(C)n(Cc2ccccc2)c2ncnc(N)c12 | -3.49% (inactive)
O=C(NCc1cccnc1)c1cc2ccccc2oc1=O | -3.7% (inactive)
COC(=O)Cc1ccc(NC(=S)N2CCN(c3ccc(F)cc3)CC2)cc1 | -7.16% (inactive)
CCn1cc(C(=O)NCc2ccncc2)c(=O)c2cc(F)c(N3CCN(C(=O)c4ccco4)CC3)cc21 | -34.3% (inactive)
Cc1cc(SCC(N)=O)nc(SCC(=O)c2ccccc2)n1 | -14.3% (inactive)
COC(=O)C1(O)CC(C(C)C)=NN1C(=O)c1ccc(Cl)cc1 (centres undefined) | -22.4% (inactive)
Cc1ccc(C(=O)NC(=S)Nc2cccc3c(C)cc(C)nc23)cc1 | -25.1% (inactive)
Cc1ccc(Nc2nnc(C3C(=O)N(C)C4(C)CC3c3cc(Br)ccc3O4)s2)cc1 (centres undefined) | 2.31% (inactive)
Cc1cccc(OCCSCc2nc3ccccc3[nH]2)c1 | 34% (inactive)
Cn1c(SCC(=O)N2c3ccccc3CCc3ccccc32)nnc1-c1cc2ccccc2cc1O | 20.2% (inactive)

SMILES | inhibition
O=C(Cn1nc(C(F)(F)F)c2c1CCCCC2)N1CCOCC1 | -0.36% (inactive)
CCOC(=O)C1=CSC2=NS(=O)(=O)CCN12 | -28.4% (inactive)
[O-]/[N+](=C\c1ccncc1)c1ccccc1 | -18.9% (inactive)
Cc1c(C(=O)Nc2cccc(Cl)c2)c2ccccn2c1CCc1ccncc1 | -15.3% (inactive)
COc1cc(C)ccc1OCCCOc1ccccc1Br | -5.6% (inactive)
COC(=O)c1cc(C#N)c(Oc2ccccc2OC)nc1C | -10.3% (inactive)
Cc1occc1C(=O)n1cnc2ccccc21 | -6.49% (inactive)
COc1cccc2[nH]c3c(N4CCC(C)CC4)ncnc3c12 | -17.3% (inactive)
NC(=O)C1(NC(=O)[C@@H]2CC3(CC(c4cccc(NC(=O)[C@@H]5CCC(=O)N5)c4)=NO3)CN2C(=O)Cc2ccc(Cl)cc2)CC1 (some centres undefined) | -35.9% (inactive)
Cc1ccc(/C(O)=C2\C(=O)C(=O)N(CC(C)O)C2c2cccc(F)c2)cc1 (centres undefined) | -9.74% (inactive)
CCCCOc1ccc(S(=O)(=O)NNC(=O)C2Cc3c(ccc4ccccc34)O2)cc1 (centres undefined) | -7.66% (inactive)
O=C(CN1CCCCC1)Nc1cccc(Br)c1 | 1.22% (inactive)
Cc1ccc(S(=O)(=O)c2c(C(=O)c3ccccc3)cnc3cc4c(cc23)OCCO4)cc1 | 4.08% (inactive)
OC(COc1ccc2ccccc2c1Br)Cn1ccnc1 (centres undefined) | 19.7% (inactive)
CC(C)c1ccc(C2NC(=O)NC3=C2CCc2ccccc23)cc1 (centres undefined) | -15.2% (inactive)
N/C(=N/OC(=O)c1ccccc1Cl)c1ncc([N+](=O)[O-])s1 | 27.3% (inactive)
O=C(Nc1ccc(Cl)c(Cl)c1)Nc1ccccc1O | 18.8% (inactive)
CC(=O)c1ccc(NC(=O)Nc2cccc(Cl)c2)cc1 | 12.5% (inactive)
CCCCOc1ccc(NC(=O)Nc2nnc(C)s2)cc1 | -12.1% (inactive)
